LGR2 inh = inhibitors of bursicon-induced LGR2 CRE-luciferase signal, primary screen, cell-based, HEK293, CRE-luciferase reporter, bursicon stimulation. bursicon-stimulated, 4 h. inhibition, % at 9.99 µM. 380,000 tested, 0.35% active. AID 720647, 2013;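 active = drop in luminescence signal, shown as inhibition above about 50% in the replicate tests, limit read from the data, passing the limit was not always enough; inconclusive = probably only some replicates passing the limit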;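 also: agonist challenge used bursicon conditioned medium at about half maximal strength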
PAX8 reporter = inhibitors of PAX8-driven TPO luciferase reporter, primary screen, RMG-I cells, single concentration; AID 652154, 2013; 360,000 tested, 1.2% active; inhibition, % at 12.6 µM; SteadyGlo, 24 h;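 active = mean replicate inhibition at least 60% with every replicate also reaching 60%; inconclusive = only one of the two criteria is met; inactive = mean below 60% and not all replicates reaching 60%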;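 also: luciferase light reporting Pax8 driven TPO promoter activity; plate controls were median of neutral control wells for no effect and mitoxantrone controls for full effect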
EWS-Fli block = EWS/Fli-driven NR0B1 reporter inhibitors, primary screen, A673 cells, NR0B1 luciferase, luminescence, MLPCN library. viability-normalised. inhibition, % at 12.6 µM. 350,000 tested, 0.67% active. AID 651661, 2012;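 active = mean inhibition of at least 50% after viability correction, with every replicate also passing that limit; inconclusive = mean reaches 50% but only one of two replicates passes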;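 also: firefly luciferase signal divided by Alamar Blue viability fluorescence both relative to DMSO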
LMP1 NFkB inh = EBV LMP1-driven NF-kappaB luciferase reporter inhibitors, primary screen, cell-based, luminescence, single point. AID 504558, 2011. LMP1-induced NF-kappaB luciferase reporter cells. 350,000 tested, 0.69% active. inhibition, % at 12.5 µM; in the data active = inhibition above about 41%; inconclusive = no clear call, values can overlap the other calls;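 also: 0% = neutral control wells and 100% = reference inhibitor control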
TROY signal inh = inhibitors of TROY-driven NF-kB signaling, primary screen, Q293 LMP1-TROYcd cells, NF-kB luciferase, uHTS | Q293 LMP1-TROYcd NF-kB luciferase reporter, 4 h | inhibition, % at 10 µM | 360,000 tested, 0.98% active;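 active = compounds whose plate-normalised and pattern-corrected inhibition of the luciferase reporter signal at the single screening dose is 50% or more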
TWEAK-Fn14 inh = inhibitors of TWEAK-Fn14 signaling, primary screen, luciferase reporter cells, uHTS | TWEAK-stimulated Fn14 reporter cells, luciferase luminescence, 8 h | inhibition, % at 10 µM | 360,000 tested, 2% active; in the data active = inhibition above about 50%
Active calls of the source: *; ? = inconclusive; nt = no result shown. Compounds with a hit are over-represented: about 3.2% of the library has one in this group of screens.

SMILES	LGR2 inh	PAX8 reporter	EWS-Fli block	LMP1 NFkB inh	TROY signal inh	TWEAK-Fn14 inh
COc1c(Br)cc(Br)cc1/C=N/NC(=O)c1cccnc1	9	13	44	-7	7	7
CNC(=O)c1ccsc1NC(=O)c1ccc2c(c1)CCCC2	-102	-9	-125	-46	-38	-26
C[C@@H]1CN([C@H](C)CO)C(=O)c2cc(NS(=O)(=O)c3ccccc3)ccc2O[C@@H](C)CCCCO[C@H]1CN(C)Cc1ccc(C(F)(F)F)cc1	10	102*	-7	nt	nt	nt
COc1ccccc1C(CC(=O)c1ccccc1)C(=O)c1ccccc1 (configuration not stated)	5	-9	-4	nt	nt	nt
CCOC(=O)N1CCC(Nc2c(-c3ccc(C)c(C)c3)c(=O)c2=O)CC1	nt	16	nt	53*	-8	-1
COC(=O)[C@@H]1[C@@H](CO)[C@@H]2Cn3c(cccc3=O)[C@@H]2N1CC1CCCCC1	-22	2	6	nt	nt	nt
Cc1ccc(S(=O)(=O)Nc2ccc(-c3cn4ccc(C)cc4n3)cc2)cc1	-12	-29	-22	-14	-4	-22
O=C1CC(c2ccco2)Cc2nc(Nc3nc(-c4ccccc4)c4ccccc4n3)ncc21 (configuration not stated)	nt	nt	nt	77*	-3	1
CCC(=O)N1CC2(C1)[C@H](c1ccc(-c3ccccc3OC)cc1)[C@@H](CO)N2C(C)=O	-4	10	2	nt	nt	nt
N#C/C(=C\c1ccc(Cl)cc1Cl)c1n[nH]c(Cn2cncn2)n1	nt	nt	nt	0	nt	65*
CC(C)NC(=O)Nc1ccc2c(c1)C(=O)N([C@@H](C)CO)C[C@H](C)[C@H](CN(C)Cc1ccncc1)O2	6	-3	4	nt	nt	nt
COc1ccc(NC(=O)N(C)C[C@H]2Oc3ccc(NC(=O)CCCN(C)C)cc3C(=O)N([C@H](C)CO)C[C@H]2C)cc1	1	-4	-3	nt	nt	nt
O=S(=O)(Nc1c(O)ccc2ccccc12)c1ccc(F)cc1	nt	-2	-222	-1	54*	44
O=C(NCCCN1CCCCC1)c1ccc2c(c1)NC(=O)c1ccccc1S2	16	-9	-1	57*	16	8
CC[C@@]1(O)C(=O)OCc2c1cc1n(c2=O)Cc2cc3c(N)cccc3nc2-1	nt	99*	?	83*	63*	70*
CCN(CC)c1ccc(/C=N/NC(=O)c2ccoc2C)cc1	nt	-82	8	-1	42	63*
CSc1cccc(NC(=O)/C=C/c2ccccc2)c1	nt	nt	nt	-13	-53	-14
CCOC(=O)C1=NNC(C(=O)c2ccc(C)cc2)C1c1ccc(OC)cc1 (configuration not stated)	nt	nt	nt	4	6	72*
c1ccc(CN2CCN(c3ncnc4c3[nH]c3ccccc34)CC2)cc1	nt	nt	nt	53*	67*	97*
COc1ccc(S(=O)(=O)Nc2ccc3c(c2)CC(=O)N([C@H](C)CO)C[C@H](C)[C@@H](CN(C)Cc2ccc(Oc4ccccc4)cc2)O3)cc1	5	68*	28	nt	nt	nt
O=C1/C(=C/c2ccncc2)Cc2ccccc21	-7	14	-4	8	-14	3
Cc1cc(C)c2nc(NNC(=O)c3ccc(S(=O)(=O)N4CCc5ccccc5C4)cc3)sc2c1	nt	62*	7	?	-17	-16
N#C[C@H]1[C@@H](c2ccc(/C=C/c3ccccc3)cc2)[C@@H](CO)N1C(=O)Cc1ccccn1	-3	-7	-10	nt	nt	nt
CC(C)(C)c1ccc(/C=C2\SC(=O)N(CCNC(=O)c3cccc(S(=O)(=O)N4CCOCC4)c3)C2=O)cc1	nt	nt	nt	20	84*	93*
CN1CCN(S(=O)(=O)c2ccc(Sc3nnnn3-c3ccccc3)c([N+](=O)[O-])c2)CC1	nt	9	-10	-6	40	100*
SMILES	LGR2 inh	PAX8 reporter	EWS-Fli block	LMP1 NFkB inh	TROY signal inh	TWEAK-Fn14 inh
CCCCCOP(=O)(c1ccccc1)c1ccccc1	27	95*	9	-25	-12	-11
C[C@]12c3[nH]c4ccc(Cl)cc4c3CCN1C(=O)[C@@H](CC(=O)NCCCn1ccnc1)C[C@@H]2C(=O)N1CCCCC1	-9	7	3	-3	-1	14
O=C(O)C[C@H]1CC[C@H](NC(=O)CCN2CCCCC2)[C@@H](CO)O1	-19	nt	-7	nt	nt	nt
Cc1cc(C)nc(SCCC(=O)Nc2ccccc2C)n1	nt	nt	nt	6	-18	106*
CN(C)CC(=O)Nc1ccc2c(c1)[C@H]1C[C@H](CC(=O)NCc3ccc(-c4ccccc4)cc3)O[C@H](CO)[C@H]1O2	4	19	9	nt	nt	nt
C[C@H](CO)N1C[C@H](C)[C@H](CN(C)CC2CCCCC2)Oc2ccc(NC(=O)Nc3ccc(F)cc3)cc2CC1=O	15	9	60*	nt	nt	nt
Cc1cc(=O)[nH]c(N/N=C/c2ccccc2Cl)n1	5	-20	-34	-5	-11	-18
O=C(O)c1cccc(-n2cccc2/C=C2/NC(=O)N(c3ccc(Cl)cc3)C2=O)c1	-10	-40	-7	0	-39	46
O=C1c2ccccc2C(=Cc2cccnc2)c2ccccc21	nt	10	-23	4	-44	-28
CN1/C(=C\C=Nc2ccc3ccccc3c2)C(C)(C)c2ccccc21	nt	nt	nt	-6	66*	3
COc1cccc(/C=C2/SC(=S)N(CCCC(=O)Nc3ccc(O)cc3)C2=O)c1	5	nt	5	31	1	15
O=C(COC(=O)c1ccc(S(=O)(=O)N2CCCC2)cc1)Nc1ccccc1	17	-17	-5	8	6	9
O=C(CN1c2ccccc2Sc2ccccc21)NNC(=O)Nc1ccc(Cl)c(Cl)c1	nt	36	21	-3	59*	23
C=C1C(=O)OC2CC1C(O)CC(C)=CCCC(C)=CC(O)CC2C (configuration not stated)	nt	101*	4	-3	37	92*
C[C@@H]1CN([C@H](C)CO)C(=O)c2cc(NC(=O)Nc3ccc(C(F)(F)F)cc3)ccc2O[C@@H](C)CCCCO[C@H]1CN(C)Cc1ccc(C(F)(F)F)cc1	13	19	13	nt	nt	nt
CCc1nc(C)cn1S(=O)(=O)c1ccc([N+](=O)[O-])cc1	4	-6	-1	5	9	4
CC1=C(C(=O)Nc2ccccc2)C(c2ccncc2)C(C#N)=C(SCC(=O)NC2CC2)N1 (configuration not stated)	nt	nt	nt	-11	nt	94*
CS(=O)(=O)N1CC2(C1)[C@@H](c1ccccc1)[C@@H](CO)N2Cc1ccccc1	16	11	5	nt	nt	nt
CC(C)NC(=O)N1[C@H](CO)[C@@H]2c3ccccc3N(C(=O)Nc3ccc(Cl)cc3)C[C@@H]21	1	1	-8	nt	nt	nt
Nc1nc2ccc(Cl)cc2cc1C(=O)NCCc1ccc(Cl)cc1Cl	4	-2	7	nt	nt	nt
CCNC(=O)Nc1ccc2c(c1)C(=O)N(C)[C@H]1CC[C@@H](CC(=O)Nc3ccccc3)O[C@@H]1CO2	-20	-7	-2	nt	nt	nt
CC(=NNC(=S)N1CCCCCC1)c1cccc2cccnc12	9	13	-1	52*	-12	6
